Test results as given in PubChem BioAssay.
Values without a mark were called inactive.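 The calls were made as follows: active = compounds whose cell count with miR-34 switched on is under 0.7 times the count with it off; inactive = the rest.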

assay: sensitizers of A549 cells to miR-34 induction, primary screen, imaging, A549 dox-inducible miR-34, nuclei and caspase counts (AID 1347080); details: A549 miR-34 inducible, Hoechst nuclei count, 48 h; active compounds read low; cell number ratio, induced over uninduced; also: test concentration not given here

Compound	fold change
N=C(N)SCCC[C@H](N)C(=O)O	0.98
CC/C=C\C/C=C\C/C=C\C/C=C\CCCCC(=O)O	0.875
CCCCC(C)(C)[C@H](O)/C=C/[C@@H]1[C@@H](C/C=C\CCCC(=O)O)[C@@H](O)C[C@H]1O	0.98
CCCCC(C)(O)C/C=C/[C@H]1[C@H](O)CC(=O)[C@H]1CCCCCCC(=O)OC (stereo not given in full)	1.02
N[C@@H](Cc1ccc(O)c([N+](=O)[O-])c1)C(=O)O	0.943
O=C(O)CCC/C=C\C[C@H]1[C@@H](/C=C/[C@@H](O)CCc2ccccc2)[C@H](O)C[C@@H]1O	0.9
O=C(O)CCC/C=C\C[C@H]1C(=O)C[C@@H](O)[C@@H]1/C=C/[C@@H](O)Cc1ccccc1	0.985
CCCCC/C=C\C/C=C\CCCCCCCC(=O)OCC(COC(=O)CCCCCCCCCCCCCCC)OC(=O)CCCCCCC/C=C\CCCCCCCC (stereo not given)	1.03
O=C(O)CCC/C=C\C[C@@H]1[C@@H](/C=C/[C@@H](O)C2Cc3ccccc3C2)[C@@H](F)C[C@@H]1O	0.86
CCCCC[C@](C)(O)/C=C/[C@@H]1[C@@H](C/C=C\CCCC(=O)O)[C@@H](O)C[C@H]1O	0.971
OC[C@H]1NC[C@H](O)[C@@H](O)[C@@H]1O	0.965
CCCCCCCCCCCCC/C=C/[C@@H](O)[C@H](COP(=O)(O)O)NC(=O)CCCCCCC	1.01
O=C(O)CCC/C=C\C[C@H]1C(=O)C=C[C@@H]1CC[C@@H](O)CCc1ccccc1	0.93
CN(C)CCCCCCOc1ccc(-n2ccnc2)cc1	1.01
CCCCC[C@H](O)/C=C/[C@H]1OC(O)C[C@H](O)[C@@H]1CCCCCCC(=O)O (stereo not given in full)	1.03
CCOc1c2c(c(OCC)c3ccccc13)C(=O)N(c1ccc(CC(=O)NS(=O)(=O)c3ccccc3)cc1)C2	0.911
CCCCCCCCCCOc1ccc(OCC(=O)Cn2cc(C(=O)OC)c3cc(C(=O)O)ccc32)cc1	0.961
CCCCC(C)(C)[C@H](O)/C=C/[C@H]1C=CC(=O)[C@@H]1C/C=C\CCCC(=O)O	0.967
CCCCC/C=C\C/C=C\C/C=C\C/C=C\CCCC(=O)S[C@H](COCCCCCCCCCCCCCCCC)COP(=O)([O-])OCC[N+](C)(C)C	1.09
CCCCC/C=C\C/C=C\C/C=C\C/C=C\CCCC(=O)OCC(O)CO (stereo not given)	0.924

Compound	fold change
O=C(O)CCC/C=C\C[C@H]1[C@@H](/C=C/[C@@H](O)CCc2ccccc2)[C@H](O)C[C@H]1O	0.969
CCCCC[C@H](O)/C=C/[C@@H]1[C@@H](CCCCC(CC(=O)O)OC)[C@@H](O)C[C@H]1O (stereo not given in full)	0.924
CCCCC[C@H](O)/C=C/[C@H]1C=CC(=O)[C@H]1CCCCCCC(=O)O	0.88
CCCCC[C@H](O)/C=C/[C@@H]1[C@@H](C/C=C/CCCC(=O)O)[C@H](O)C[C@H]1O	0.95
CCCCC[C@H](O)/C=C/[C@@H]1[C@H]2CC(CCCCC(=O)O)O[C@H]2C[C@H]1O (stereo not given in full)	0.937
C[Se]CC[C@H](N)C(=O)O	0.969
CCCCC/C=C\C=C\C(O)CCCCCCCC(=O)OC[C@@H](COC(=O)CCCCCCC/C=C\C=C\C(O)CCCCC)OC(=O)CCCCCCC/C=C\C=C\C(O)CCCCC (stereo not given in full)	1.03
O=C(CCCCCc1ccccc1)c1nc2ncccc2o1	1.06
CCCCCCCCCCCCCCCC(=O)OC	0.995
CCCCC/C=C\C/C=C\CCCCCCCC(=O)OC(CO)CO	0.978
COC(=O)[C@H](Cc1ccccc1)NC(=O)/C=C/c1ccc(O)cc1	1
CCCCCC(=O)/C=C/C=O	1.01
O=C(O)CCC/C=C\C[C@@H]1[C@@H](CCC(=O)CCc2ccccc2)[C@H](O)C[C@@H]1O	0.934
O=P(O)(O)OC1[C@H](OP(=O)(O)O)[C@H](O)C(O)[C@H](O)[C@H]1OP(=O)(O)O (stereo not given in full)	0.94
CCCCCCCCCCCCCCCCCCCCCCCCCCCCCCO	0.965
O=C(O)CCC/C=C\C[C@@H]1[C@@H](CC[C@@H](O)CCc2cccc(C(F)(F)F)c2)[C@H](O)C[C@@H]1O	0.926
CC/C=C\C/C=C\C/C=C\CCCCCCCC(=O)OCC	0.898
CCCCCCCCCCCCCCCC(=O)OCC	0.854
NCc1cccc2ccncc12	0.913
C/C=C/C(=O)O[C@H](COCCCCCCCCCCCCCCCC)COP(=O)([O-])OCC[N+](C)(C)C	0.851
